Holding throughout (assay): NCI-60 one-dose screen, 48 h (100 = growth as untreated, 0 = no growth, -100 = all killed)
Holding throughout (conditions): 10 µM unless noted

For experiment [1], the system named is DU-145 prostate.
For experiment [2], the system named is K-562 leukemia.
In experiment [3] the test system is MALME-3M melanoma.
Experiment [4] deals with MDA-MB-231 breast.
For experiment [5], the system named is RXF 393 renal.
Experiment [6] deals with SF-268 CNS.
Experiment [7] has as its system SF-295 CNS.
For experiment [8], the system named is SF-539 CNS.
Experiment [9] relates to UACC-257 melanoma.
Experiment [10] relates to M14 melanoma.
Experiment [11] relates to HCT-15 colon.
The test system of experiment [12] is HT29 colon.
The subject of experiment [13] is SNB-75 CNS.
The test system of experiment [14] is SNB-19 CNS.
In experiment [15] the test system is U251 CNS.
Experiment [16] concerns PC-3 prostate.
In experiment [17] the test system is SK-MEL-5 melanoma.
Experiment [18] has as its system UACC-62 melanoma.
Experiment [19] has as its system SK-MEL-28 melanoma.
Experiment [20] deals with LOX IMVI melanoma.

Where “and” joins values, the source holds several entries; their conditions need not be identical. Equal values may be shown once. The panel holds about 83,000 compounds, 20% with a hit somewhere; the sample as a whole holds those more often.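 Cells were grown in 96-well plates and exposed to the test compound at a single concentration for 48 hours; results are reported as percent growth, with values below 10 considered active.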 Calls of active or inactive are those of the source.

Consider `Cc1cc(N)c2ccccc2[n+]1CCCCCCCCCC[n+]1c(C)cc(N)c2ccccc21`, for which the growth in experiment [1] is 31.3% (inactive) and -73.8% (active); in experiment [2] it was -7.04% (active) and -39.8% (active); in [3], -15.7% (active) and 10.5% (inactive); in experiment [4], 18.9% (inactive) and 1.88% (active); in experiment [5] it was -30.2% (active); in [6], 23.2% (inactive) and 27.9% (inactive). The growth in experiment [7] is -45.6% (active) and 8.47% (active); in experiment [8], -8.43% (active) and -37.4% (active); in experiment [9], 33.5% (inactive) and 5.36% (active); in experiment [10] it was 3.53% (active); in experiment [11], 26.2% (inactive) and 42.4% (inactive); in [12] it was 2.09% (active) and -13.8% (active). For the same compound, the growth was 21.3% (inactive) and -8.96% (active) in experiment [13]; 21.3% (inactive) and 12.5% (inactive) in [14]; -51.1% (active) and 15.5% (inactive) in experiment [15]; 8% (active) and 14.1% (inactive) in experiment [16]; -57.8% (active) and -99.9% (active) in [17]; -66.5% (active) and 1.93% (active) in experiment [18]. In experiment [19], the growth is -26.4% (active).
On to `O=C(Nc1ccccc1)c1cc(Cl)ccc1O`, for which the growth was 83.7% (inactive) in [1]; 33.8% (inactive) in experiment [2]; 40.3% (inactive) in experiment [3]; 70.6% (inactive) in [4]; 79.9% (inactive) in experiment [5]; 66.5% (inactive) in experiment [6]. The growth in [7] was 73.1% (inactive); in experiment [8] it was 53.2% (inactive); in [9], 14.9% (inactive); in experiment [10] it was 50.9% (inactive); in experiment [11], 64.1% (inactive); in [12], 89% (inactive). The growth in experiment [13] is 64% (inactive); in experiment [14], 41.3% (inactive); in experiment [15], 59.1% (inactive); in [16] it was 66.5% (inactive); in experiment [17] it was 7.81% (active); in [18], 34.1% (inactive). Moreover, the growth in [19] was 55.7% (inactive).
`CC1(C)CC([P+](c2ccccc2)(c2ccccc2)c2ccccc2)=NN1`: the growth is 49.6% (inactive) in experiment [1]; 9.92% (active) in [2]; 21.2% (inactive) in experiment [3]; 65.4% (inactive) in experiment [4]; 59.6% (inactive) in experiment [5]; 41.1% (inactive) in experiment [6]. The growth in experiment [7] was 53.2% (inactive); in experiment [8], 51% (inactive); in experiment [9] it was 2.89% (active); in [10], 71.9% (inactive); in experiment [11] it was 94.3% (inactive); in experiment [12], 24.9% (inactive). In addition, the growth in experiment [13] is 34.3% (inactive); in experiment [14], 44.5% (inactive); in experiment [15], 25.5% (inactive); in experiment [16], 29.1% (inactive); in [17], 12.4% (inactive); in [18], 32.2% (inactive). Besides, the growth in experiment [19] is 67.9% (inactive).
As to `CN(C)c1ccc(N=Nc2cccc3ccccc23)cc1`, the growth in [1] was 107% (inactive); in experiment [2] it was 117% (inactive); in experiment [3] it was 101% (inactive); in experiment [4], 80.1% (inactive); in [5] it was 98.9% (inactive); in [6], 95.1% (inactive). In addition, the growth in [7] is 91.5% (inactive); in experiment [8], 97.1% (inactive); in experiment [9], 96.3% (inactive); in experiment [10] it was 80.5% (inactive); in experiment [11] it was 93.1% (inactive); in [12], 93.5% (inactive). Further, the growth in experiment [13] is 76.4% (inactive); in experiment [14], 100% (inactive); in [15] it was 88.6% (inactive); in [16], 75.9% (inactive); in experiment [17], 93.9% (inactive); in [18], 84.2% (inactive). Besides, the growth in [19] was 103% (inactive).
Regarding `CCN(CC)CC(C)(C)C(=O)/C=C/c1ccc(Cl)c(Cl)c1`, the growth in [1] was -61.6% (active); in [2], 1.04% (active); in experiment [3], -52.7% (active); in [4], -48.8% (active); in experiment [5], -81.9% (active); in experiment [6], -0.0402% (active). The growth in experiment [7] was 48.1% (inactive); in experiment [8], -50.4% (active); in experiment [9], -5.04% (active); in experiment [10] it was -43.5% (active); in experiment [11], -34% (active); in experiment [12], -47.4% (active). The growth in experiment [13] is 30% (inactive); in [14], -30.1% (active); in [15], -45.8% (active); in [17], 0.295% (active); in experiment [18], -56.2% (active); in experiment [20], -82.4% (active). In addition, the growth in experiment [19] is -35.5% (active).
Regarding `C=CCOc1ccc(N=NC(C#N)C#N)cc1`, the growth was 77.8% (inactive) in experiment [1]; 38.2% (inactive) in experiment [2]; 3.69% (active) in experiment [3]; 69.7% (inactive) in experiment [4]; 51.1% (inactive) in experiment [5]; 102% (inactive) in experiment [6]. Moreover, the growth in experiment [7] was 92.7% (inactive); in experiment [8], 87% (inactive); in experiment [9] it was 42.1% (inactive); in experiment [10], 66.4% (inactive); in [11] it was 56.9% (inactive); in experiment [12], 72.7% (inactive). Further, the growth in experiment [13] was 74.3% (inactive); in [14], 94% (inactive); in [15] it was 84.6% (inactive); in [16] it was 70.4% (inactive); in experiment [17] it was 91.8% (inactive); in [18], 47.7% (inactive). Further, the growth in experiment [19] was 65.1% (inactive).

(Values after PubChem BioAssay (NCI).)
